Some test systems named below: RPMI-8226 leukemia; OVCAR-8 ovarian; OVCAR-5 ovarian; OVCAR-4 ovarian; IGROV1 ovarian; OVCAR-3 ovarian; HS 578T breast; NCI/ADR-RES ovarian; T-47D breast; BT-549 breast; MDA-MB-435 melanoma; SW-620 colon; MCF7 breast; HCT-116 colon; HCC-2998 colon; SK-OV-3 ovarian; KM12 colon.
What all share (assay): NCI-60 one-dose screen, 48 h (100 = growth as untreated, 0 = no growth, -100 = all killed)
Common to all, as to details: 10 µM unless noted

Compounds without any hit were thinned out: in the full panel of roughly 83,000, 20% have a hit.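 In brief: 96-well plates, 48 h treatment, single concentration, percent growth endpoint.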 Values without a mark were called inactive. Activity calls are given as the source filed them. The calls were made as follows: active = growth percent below 10; inactive = the rest.

Take `CC1=N/C(=C\c2cccc(Br)c2)C(=O)O1`: the growth in the experiment on RPMI-8226 leukemia is 108%; in the experiment on OVCAR-8 ovarian it was 105%; with OVCAR-5 ovarian, 106%; with OVCAR-4 ovarian, 110%; in the experiment on IGROV1 ovarian it was 106%; with OVCAR-3 ovarian, 103%. Besides, the growth in the experiment on HS 578T breast is 107%; with NCI/ADR-RES ovarian it was 107%; with T-47D breast, 97.3%; with BT-549 breast it was 109%; in the experiment on MDA-MB-435 melanoma, 107%; in the experiment with SW-620 colon, 104%. Besides, the figures for the growth with MCF7 breast, in the experiment on HCT-116 colon and in the experiment on HCC-2998 colon were 102%, 103% and 111%, respectively.

`N#Cc1ccc(NC(=O)Nc2ccc(Cc3ccc(NC(=O)Nc4ccc(C#N)cc4)cc3)cc2)cc1`: the growth was -2.1% (active) in the experiment with RPMI-8226 leukemia; 38.7% in the experiment on OVCAR-8 ovarian; 69.6% in the experiment with OVCAR-5 ovarian; 15% in the experiment on OVCAR-4 ovarian; 68.6% with SK-OV-3 ovarian; 29.6% in the experiment on IGROV1 ovarian. Further, the growth in the experiment on OVCAR-3 ovarian is 18.8%; in the experiment with HS 578T breast, 47.9%; in the experiment with NCI/ADR-RES ovarian, 52.7%; in the experiment with BT-549 breast, 20.7%; in the experiment with MDA-MB-435 melanoma, 7.5% (active); in the experiment with SW-620 colon it was 34%. For the same compound, the growth in the experiment with MCF7 breast was 6.82% (active); in the experiment with HCT-116 colon, 18.8%; in the experiment with HCC-2998 colon it was 40.1%; in the experiment on KM12 colon, 18.7%.

As for `COc1ccc(-c2cn3c(-c4ccc(OC)cc4)cnc3c(Oc3ccc4c(C)cc(=O)oc4c3)n2)cc1`, the growth in the experiment on RPMI-8226 leukemia was 63.7%; with OVCAR-8 ovarian, 26.3%; with OVCAR-5 ovarian, 88%; in the experiment with OVCAR-4 ovarian, -18.6% (active); with IGROV1 ovarian, 70.6%; with OVCAR-3 ovarian, 46.6%. Besides, the growth is 57.6% in the experiment on HS 578T breast; 29.9% with NCI/ADR-RES ovarian; 45.3% in the experiment with T-47D breast; 29.2% in the experiment on BT-549 breast; 37.2% in the experiment on MDA-MB-435 melanoma; 39% in the experiment on SW-620 colon. The growth with MCF7 breast is 44.2%; in the experiment with HCT-116 colon it was 33.9%; with HCC-2998 colon it was 77.1%; in the experiment on KM12 colon, 43%.

On to `CCN(CC)CC(C)(C)C(=O)/C=C/c1ccccc1`, for which the growth with RPMI-8226 leukemia was 39.4%; in the experiment on OVCAR-8 ovarian it was 76.6%; with OVCAR-5 ovarian it was 52.4%; with OVCAR-4 ovarian, 63.3%; in the experiment with SK-OV-3 ovarian, 74.8%; with IGROV1 ovarian, 74.1%. Also, the growth with OVCAR-3 ovarian was 37.7%; with HS 578T breast, 75.5%; in the experiment on NCI/ADR-RES ovarian, 46.8%; in the experiment with BT-549 breast, 46%; in the experiment on MDA-MB-435 melanoma, 40%; in the experiment on SW-620 colon, 35.4%. The growth in the experiment with MCF7 breast is 5.47% (active); in the experiment on HCT-116 colon it was 12.8%; with HCC-2998 colon, 79.3%; in the experiment with KM12 colon, 53.9%.

`Oc1ccc(Nc2nccc(-c3ccc4ccccc4c3)n2)cc1`: the growth in the experiment with RPMI-8226 leukemia was 18.3%; in the experiment on OVCAR-8 ovarian, 31.6%; with OVCAR-5 ovarian, 66.9%; in the experiment on OVCAR-4 ovarian, 65.5%; in the experiment with SK-OV-3 ovarian, 57.4%; in the experiment on IGROV1 ovarian, 36.3%. In addition, the growth in the experiment with OVCAR-3 ovarian is 34.3%; in the experiment on HS 578T breast it was 42.8%; with NCI/ADR-RES ovarian it was 14.7%; with BT-549 breast it was 48.2%; in the experiment on MDA-MB-435 melanoma, 8.01% (active); in the experiment on SW-620 colon, 31.8%. Besides, the growth was 20.2% with MCF7 breast, 23.2% with HCT-116 colon, 60.4% in the experiment on HCC-2998 colon and 27.4% in the experiment on KM12 colon.

In the case of `O=C1C(=O)N(CCCCn2cc(CO)nn2)c2ccccc21`, the growth in the experiment on OVCAR-8 ovarian was 102%; with OVCAR-5 ovarian, 98.6%; in the experiment with OVCAR-4 ovarian it was 99.2%; in the experiment with SK-OV-3 ovarian, 100%; in the experiment on IGROV1 ovarian, 106%; in the experiment with HS 578T breast it was 98.8%. In addition, the growth is 100% with NCI/ADR-RES ovarian; 98.7% in the experiment with T-47D breast; 98.9% in the experiment on MDA-MB-435 melanoma; 99.7% in the experiment with SW-620 colon; 100% in the experiment on MCF7 breast; 95.5% with HCT-116 colon. In addition, the growth is 107% with HCC-2998 colon and 101% in the experiment on KM12 colon.

For the compound `CC(C)(C)c1nn(-c2ccccc2)c2c1CC1(CN2Cc2ccc3c(c2)OCO3)C(=O)c2ccccc2C1=O`, the growth in the experiment on RPMI-8226 leukemia was 85.8%; in the experiment on OVCAR-8 ovarian, 89.2%; in the experiment on OVCAR-5 ovarian, 105%; with OVCAR-4 ovarian, 123%; in the experiment with SK-OV-3 ovarian, 115%; with IGROV1 ovarian, 96.6%. The growth with OVCAR-3 ovarian was 123%; with HS 578T breast it was 120%; in the experiment on NCI/ADR-RES ovarian, 101%; with BT-549 breast, 101%; in the experiment with MDA-MB-435 melanoma, 106%; in the experiment on SW-620 colon, 101%. Further, the growth was 97.9% with MCF7 breast, 88.9% with HCT-116 colon, 96.9% with HCC-2998 colon and 105% in the experiment with KM12 colon.

As for `CN[C@@]12CC3(C=CC(=O)C=C3)O[C@]1(Cc1ccc(OC)cc1)N(C)C(=O)N2`, the growth in the experiment with RPMI-8226 leukemia was 17.2%; in the experiment with OVCAR-8 ovarian it was 6.34% (active); in the experiment with OVCAR-5 ovarian, 33.1%; with OVCAR-4 ovarian it was 60.9%; with SK-OV-3 ovarian, 108%; in the experiment on OVCAR-3 ovarian, 17.3%. Also, the growth with HS 578T breast was 106%; in the experiment on NCI/ADR-RES ovarian, 61.7%; with T-47D breast, 47.8%; with BT-549 breast, 44.3%; with MDA-MB-435 melanoma it was 31.4%; with SW-620 colon, 24.6%. Moreover, the growth with MCF7 breast is 16.4%; with HCT-116 colon, 4.01% (active); in the experiment on HCC-2998 colon, 100%; in the experiment on KM12 colon, 98.2%.

In the case of `O=C(/C=C\c1ccc2ccccc2n1)c1cc(Cl)ccc1O`, the growth was 63.6% in the experiment on OVCAR-8 ovarian; 81.3% in the experiment with OVCAR-5 ovarian; 73.6% in the experiment with OVCAR-4 ovarian; 111% in the experiment on SK-OV-3 ovarian; 86.1% in the experiment on IGROV1 ovarian; 43.5% in the experiment with OVCAR-3 ovarian. In addition, the growth was 95.1% in the experiment with HS 578T breast; 60.4% with NCI/ADR-RES ovarian; 28.3% with T-47D breast; 71.5% with BT-549 breast; 51.8% with MDA-MB-435 melanoma; 29% with SW-620 colon. The growth in the experiment on MCF7 breast is 27.9%; in the experiment with HCT-116 colon it was 48.6%; with HCC-2998 colon, 84.4%; in the experiment with KM12 colon it was 74.2%.

Take `N=c1c2ccccc2nc2n1CCCCC2`: the growth is 105% with RPMI-8226 leukemia; 114% in the experiment on OVCAR-8 ovarian; 96.1% in the experiment on OVCAR-5 ovarian; 107% in the experiment with OVCAR-4 ovarian; 112% in the experiment on SK-OV-3 ovarian; 116% with OVCAR-3 ovarian. The growth is 95.4% with HS 578T breast; 105% in the experiment with NCI/ADR-RES ovarian; 111% in the experiment with T-47D breast; 117% in the experiment on BT-549 breast; 103% in the experiment on MDA-MB-435 melanoma; 110% with SW-620 colon. For the same compound, the growth with MCF7 breast was 99.4%; with HCT-116 colon, 109%; in the experiment on HCC-2998 colon, 106%; with KM12 colon it was 112%.

For `O=C(Cn1cc(CN2C(=O)c3ccccc3S2(=O)=O)nn1)Nc1ccc([N+](=O)[O-])cc1Cl`, the growth in the experiment on RPMI-8226 leukemia is 107%; in the experiment on OVCAR-8 ovarian, 95.3%; in the experiment with OVCAR-5 ovarian it was 113%; with OVCAR-4 ovarian, 115%; in the experiment on SK-OV-3 ovarian, 73.5%; in the experiment with IGROV1 ovarian, 103%. Further, the growth in the experiment on HS 578T breast is 92.9%; with NCI/ADR-RES ovarian it was 89.3%; in the experiment with T-47D breast, 76.9%; with BT-549 breast it was 103%; with MDA-MB-435 melanoma it was 103%; in the experiment on SW-620 colon it was 98.1%. Besides, the growth in the experiment with MCF7 breast was 83%; in the experiment with HCT-116 colon it was 103%; with HCC-2998 colon, 98.4%; in the experiment on KM12 colon, 93.8%.
